Assay results: PubChem BioAssay AID1159580 (chemical genetic matrix, 2015)
Values joined by “and” are separate entries in the source; they are usually repeats but may differ in a detail not shown here. Identical values can stand only once. In all, about 5,500 compounds went through this assay and about 2,000 (36%) were called active. Not shown: some 18% with an inconclusive outcome. Rule as the data show it: active = normalized growth mostly below about 0.91 (no sharp cut-off); inconclusive = no clear call, values can overlap the other calls; inactive = mostly above about 0.92. The list shows a part of the results.

Assay: chemical genetic growth profiling, strain panel (AID 1159580);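 also: tested at 20 µM; growth read once vehicle control cultures reached saturation at 30 °C; 1 = growth at the plate median or of vehicle wells; lower values mean less growth of the strain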
Settings: S. cerevisiae deletion strains, growth OD

Measured: normalized growth

Cc1ccc(C(C)C)cc2c(C)ccc1-2
inactive: locus YAL013W, strain DEP1, active compounds read low 1 | locus YAL021C, strain ccr4, active compounds read low 1 | locus YAL026C, strain drs2, active compounds read low 1.02 | locus YAL030W, strain snc1, active compounds read low 1 | locus YBL061C, strain skt5, active compounds read low 1 | locus YBR009C, strain hhf1, active compounds read low 0.999 | locus YBR021W, strain FUR4, active compounds read low 1.01 | locus YBR023C, strain chs3, active compounds read low 1 | locus YBR171W, strain sec66, active compounds read low 1.02 | locus YBR229C, strain ROT2, active compounds read low 1 | locus YBR231C, strain swc5, active compounds read low 1 | locus YBR279W, strain paf1, active compounds read low 1.01 | locus YCL011C, strain gbp2, active compounds read low 1.01 | locus YCL016C, strain dcc1, active compounds read low 0.985 | locus YCL029C, strain bik1, active compounds read low 1.03 | locus YCL061C, strain MRC1, active compounds read low 1.01 | locus YCL069W, strain vba3, active compounds read low 0.996 | locus YCR088W, strain abp1, active compounds read low 1.01 | locus YDL005C, strain med2, active compounds read low 1.01 | locus YDL035C, strain GPR1, active compounds read low 1 | locus YDL040C, strain nat1, active compounds read low 0.99 | locus YDL074C, strain BRE1, active compounds read low 0.944 | locus YDL101C, strain DUN1, active compounds read low 0.991 | locus YDL134C, strain PPH21, active compounds read low 0.984 | locus YDL185W, strain tfp1, active compounds read low 1.02 | locus YDL192W, strain arf1, active compounds read low 1.02 | locus YDR001C, strain nth1, active compounds read low 1 | locus YDR069C, strain doa4, active compounds read low 1 | locus YDR101C, strain arx1, active compounds read low 1.02 | locus YDR137W, strain rgp1, active compounds read low 0.978 | locus YDR159W, strain sac3, active compounds read low 1.05 | locus YDR162C, strain NBP2, active compounds read low 1 | locus YDR195W, strain ref2 0.975 | locus YDR297W, strain sur2, active compounds read low 1 | locus YDR318W, strain mcm21, active compounds read low 1.01 | locus YDR334W, strain swr1, active compounds read low 1 | locus YDR335W, strain msn5, active compounds read low 0.997 | locus YDR388W, active compounds read low 1.03 | locus YDR392W, strain spt3, active compounds read low 0.906 | locus YDR502C, strain sam2, active compounds read low 1 | locus YEL003W, strain gim4, active compounds read low 0.998 | locus YEL037C, strain rad23, active compounds read low 1 | locus YEL061C, strain CIN8 (second series), active compounds read low 1 | locus YEL061C, strain CIN8, active compounds read low 0.998 | locus YER015W, strain faa2, active compounds read low 1 | locus YER016W, strain bim1, active compounds read low 1 | locus YER110C, active compounds read low 1.04 | locus YER111C, strain swi4, active compounds read low 1.01 | locus YER155C, strain BEM2 (second series), active compounds read low 0.998 | locus YER155C, strain BEM2, active compounds read low 1.01 | locus YER167W, strain BCK2, active compounds read low 0.988 | locus YFR010W, strain ubp6, active compounds read low 1.01 | locus YGL078C, strain dbp3, active compounds read low 1.02 | locus YGL086W, strain mad1, active compounds read low 0.994 | locus YGL167C, strain pmr1, active compounds read low 1.01 | locus YGL173C, strain kem1, active compounds read low 1.01 | locus YGL227W, strain vid30, active compounds read low 1.01 | locus YGL240W, strain doc1, active compounds read low 1.01 | locus YGL248W, strain PDE1, active compounds read low 1 | locus YGL253W, strain hxk2, active compounds read low 1.03 | locus YGR078C, strain PAC10, active compounds read low 0.948 | locus YGR135W, strain pre9, active compounds read low 1.03 | locus YGR252W, strain gcn5, active compounds read low 1.02 | locus YHR013C, strain ard1, active compounds read low 1.02 | locus YHR027C, strain rpn1, active compounds read low 1 | locus YHR030C, strain SLT2, active compounds read low 1 and 0.968 | locus YHR079C, strain IRE1 (second series), active compounds read low 1.02 | locus YHR079C, strain IRE1, active compounds read low 0.977 | locus YHR094C, strain hxt1, active compounds read low 1.02 | locus YHR129C, strain ARP1, active compounds read low 1 | locus YHR142W, strain chs7, active compounds read low 1.02 | locus YHR200W, strain rpn10, active compounds read low 1.02 | locus YIL066C, strain RNR3, active compounds read low 0.986 | locus YIL073C, strain SPO22, active compounds read low 1.09 | locus YIL125W, strain kgd1, active compounds read low 1.01 | locus YIR030C, strain dcg1, active compounds read low 1.02 | locus YJL092W, strain hpr5, active compounds read low 1 | locus YJL095W, strain BCK1 (second series), active compounds read low 1 | locus YJL095W, strain BCK1, active compounds read low 0.972 and 1.03 | locus YJL115W, strain asf1, active compounds read low 0.992 | locus YJL129C, strain trk1, active compounds read low 1.01 | locus YJL134W, strain LCB3, active compounds read low 1 | locus YJL154C, strain vps35, active compounds read low 0.999 | locus YJL164C, strain tpk1, active compounds read low 0.991 | locus YJL166W, strain qcr8, active compounds read low 0.994 | locus YJL168C, strain set2, active compounds read low 1.02 | locus YJL187C, strain SWE1 (second series), active compounds read low 0.995 | locus YJL187C, strain SWE1, active compounds read low 1.01
